Bioassay records: PubChem, several laboratories
TWEAK Fn14 block: inhibitors of TWEAK-Fn14 signaling, primary screen, luciferase reporter cells, uHTS; TWEAK-stimulated Fn14 reporter cells, luciferase luminescence, 8 h; inhibition, % at 10 µM; AID 1159606, 2016; hit rate 2% among 360,000; in the data active means inhibition above about 50%
EWS-Fli block: EWS/Fli-driven NR0B1 reporter inhibitors, primary screen, A673 cells, NR0B1 luciferase, luminescence, MLPCN library. hit rate 0.67% among 350,000. AID 651661, 2012. inhibition, % at 12.6 µM. viability-normalised;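 active means mean inhibition of at least 50% after viability correction, with every replicate also passing that limit; inconclusive means mean reaches 50% but only one of two replicates passes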;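 further: firefly luciferase signal divided by Alamar Blue viability fluorescence both relative to DMSO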
LGR2 inh: inhibitors of bursicon-induced LGR2 CRE-luciferase signal, primary screen, cell-based, HEK293, CRE-luciferase reporter, bursicon stimulation; Drosophila bursicon receptor LGR2 (rickets); bursicon-stimulated, 4 h; inhibition, % at 9.99 µM; hit rate 0.35% among 380,000; AID 720647, 2013;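 active means drop in luminescence signal, shown as inhibition above about 50% in the replicate tests, limit read from the data, passing the limit was not always enough; inconclusive means probably only some replicates passing the limit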;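 further: agonist challenge used bursicon conditioned medium at about half maximal strength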
PAX8 inh HTS: inhibitors of PAX8-driven TPO luciferase reporter, primary screen, RMG-I cells, single concentration. hit rate 1.2% among 360,000. AID 652154, 2013. inhibition, % at 12.6 µM. SteadyGlo, 24 h;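 active means mean replicate inhibition at least 60% with every replicate also reaching 60%; inconclusive means only one of the two criteria is met; inactive means mean below 60% and not all replicates reaching 60%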;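 further: luciferase light reporting Pax8 driven TPO promoter activity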
TROY signal inh: inhibitors of TROY-driven NF-kB signaling, primary screen, Q293 LMP1-TROYcd cells, NF-kB luciferase, uHTS. Q293 LMP1-TROYcd NF-kB luciferase reporter, 4 h. inhibition, % at 10 µM. hit rate 0.98% among 360,000. AID 1347056, 2019;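 active means compounds whose plate-normalised and pattern-corrected inhibition of the luciferase reporter signal at the single screening dose is 50% or more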
A number is an active result; n = inactive; u = inconclusive; x = not tested or not shown. Sampled rows, rich in hits. Any-hit rate of the full collection: about 2.8%.

SMILES	TWEAK Fn14 block	EWS-Fli block	LGR2 inh	PAX8 inh HTS	TROY signal inh
COc1ccc(C#Cc2ccc([C@H]3[C@H](CO)N4CCCCN(C(=O)Nc5cccc(F)c5)C[C@@H]34)cc2)cc1	x	n	x	u	x
CC(C)NC(=O)N(C)C[C@H]1OCCCC[C@@H](C)Oc2ccc(NS(=O)(=O)c3ccc(F)cc3)cc2C(=O)N([C@@H](C)CO)C[C@@H]1C	x	n	n	n	x
CC(C)C(NC(=O)OCc1ccccc1)C(=O)NC(Cc1c[nH]c2ccccc12)C(=O)O (stereo not given)	n	n	n	n	n
Cc1ccc(S(=O)(=O)Nc2cccc3ncccc23)s1	107.7	x	x	x	85.1
CCc1ccc(NC(=O)c2nc(S(=O)(=O)Cc3ccccc3)ncc2Cl)cc1	85.9	x	n	n	78.8
COc1ccc(S(=O)(=O)Nc2ccc3c(c2)CC(=O)N([C@@H](C)CO)C[C@H](C)[C@H](CN(C)S(=O)(=O)c2ccc(C)cc2)O3)cc1	x	n	n	71.9	x
CCC(=O)N1C[C@@H](C)[C@@H](OC)CN(C)C(=O)c2cc(NC(=O)NC(C)C)ccc2OC[C@@H]1C	x	n	n	x	x
CO[C@H]1CN(C)C(=O)c2ccc(NC(C)=O)cc2OC[C@@H](C)N(Cc2cncnc2)C[C@H]1C	x	n	n	x	x
CN(C)C(=O)c1cccc(-c2ccc([C@@H]3[C@H]4CN(CC5CCOCC5)CCCCN4[C@H]3CO)cc2)c1	x	n	n	n	x
O=C(O)COc1ccc2nsnc2c1Cl	n	x	x	x	n
COc1ccc(CN(C)C[C@H]2OCCCC[C@@H](C)Oc3ccc(NC(=O)Nc4cccc5ccccc45)cc3C(=O)N([C@@H](C)CO)C[C@@H]2C)cc1	x	80	n	n	x
COc1cc(NC(=O)c2cc(C)on2)cc(C(=O)Nc2cccc(C(F)(F)F)c2)c1	n	n	n	85.8	n
Cc1ccccc1OCCc1c(C)[nH]c(=S)[nH]c1=O	n	55	n	n	n
C[C@@H]1CCCCO[C@@H](CN(C)C(=O)Nc2ccc3c(c2)OCO3)[C@@H](C)CN([C@H](C)CO)C(=O)c2cc(NC(=O)Nc3ccccc3)ccc2O1	x	n	n	n	x
C#CCOCCOCCOCCNc1nc(N2CCN(C(=O)CCCCCCCCCCNC(=O)[C@H](CCCCN)n3cc(C[C@@H](C)CC)nn3)CC2)nc(N2CCN(C(=O)CCCCCCCCCCNC(=O)[C@@H]([C@H](C)O)n3cc(C)nn3)CC2)n1	106	x	x	x	90
O=C1c2ccccc2S(=O)(=O)N1Cc1nc2ccccc2s1	103	x	x	x	79
C[C@@H]1CN([C@@H](C)CO)C(=O)CCCn2cc(nn2)CO[C@@H]1CN(C)C(=O)Nc1cccc(F)c1	x	n	n	n	x
CCCNC(=O)Nc1ccc2c(c1)C(=O)N(C)C[C@@H](OC)[C@@H](C)CN(C(=O)C1CCOCC1)[C@H](C)CO2	x	n	n	n	x
CC(=O)Nc1ccc(NC(=O)c2c([N+](=O)[O-])c(C(C)(C)C)nn2C)cc1	n	n	n	n	n
O=C(NCc1ccco1)C1CCN(C(=O)c2cc3sccc3n2Cc2ccc(Cl)cc2)CC1	50	x	x	x	n
C[C@H](CO)N1C[C@H](C)[C@H](CN(C)C(=O)CN(C)C)Oc2cc(C#Cc3ccc(F)cc3)ccc2S1(=O)=O	x	58	n	x	x
COC(=O)c1ccc(-c2ccc(C(c3c(C)[nH][nH]c3=O)c3c(C)[nH][nH]c3=O)o2)cc1	56	n	n	n	n
C[C@@H]1CN([C@@H](C)CO)S(=O)(=O)c2ccc(-c3cccnc3)cc2O[C@H]1CN(C)CC1CC1	x	n	n	x	x
Cc1ccc(Cc2c(-c3ccccc3)nc3c(C)cc(Br)cn23)cc1	n	n	n	n	n
CC(C)(C)c1ccc(C(=O)c2c[nH]c(C(=O)NCc3cccnc3)c2)cc1	n	x	x	x	n
SMILES	TWEAK Fn14 block	EWS-Fli block	LGR2 inh	PAX8 inh HTS	TROY signal inh
CCOc1ccc2nc(SCc3ccc(CC(=O)O)cc3)c(C#N)cc2c1	n	n	n	n	76
COc1ccc(-c2cc(-c3ccccc3)c(C#N)c(S(C)(=O)=O)n2)cc1	n	x	x	93	n
N#Cc1ccc(C#Cc2ccc3oc4ccccc4c(=O)c3c2)cc1	n	n	n	n	n
O=C(Nc1ccc2c(c1)OCCO2)C1CCN(S(=O)(=O)c2ccc(Br)s2)CC1	51.3	x	x	x	n
CC(C)C#Cc1cnc2c(c1)C(=O)N([C@@H](C)CO)C[C@H](C)[C@@H](CN(C)C(=O)Nc1ccccc1)O2	x	n	n	x	x
Cc1noc(C)c1S(=O)(=O)Nc1ccc2c(c1)C(=O)N([C@@H](C)CO)C[C@H](C)[C@@H](CN(C)Cc1ccc3c(c1)OCO3)O2	x	n	n	x	x
O=C(CCCCCCC(=O)Nc1ccccc1)NO	n	71	n	102	n
CN(C)C(=O)c1ccc(-c2ccc([C@H]3[C@@H](C#N)N(C(=O)C4CCOCC4)[C@H]3CO)cc2)cc1	x	n	n	n	x
O=[N+]([O-])c1cc(-c2ncccn2)c([N+](=O)[O-])s1	n	60.5	n	n	n
CC(C)c1cn(CC[C@H]2CC[C@H](NS(=O)(=O)c3ccc(F)cc3)[C@@H](CO)O2)nn1	x	n	n	n	x
Cc1ccccc1-c1ccc([C@H]2[C@@H](CO)N3CCCCN(C(=O)Nc4cccc(F)c4)C[C@H]23)cc1	x	67	x	100	x
Cc1cccc(-n2ncc3c(N4CCOCC4)ncnc32)c1	84.8	67.9	90.5	n	67.9
CCCCC(=O)N(C)c1c(C)nc2ccc(C(=O)N3CCCCC3)cn12	n	n	100	n	n
COc1cccc(-c2ccc3c(c2)[C@@H]2[C@@H](CCN2S(=O)(=O)c2ccccc2OC)[C@H](CO)N3C)c1	x	n	n	84	x
O=C1c2ccccc2C(=O)c2[nH]c(=O)[nH]c21	n	n	n	91	54
C=C1[C@@H](O)[C@H](CC(C)C)N(Cc2ccccc2Br)S1(=O)=O	79	n	n	n	n
COc1ccc(NC(=O)COC(=O)/C=C/c2ccc(OC)c(S(=O)(=O)N3CCOCC3)c2)cc1	n	x	n	x	n
COc1ccc(S(=O)(=O)Nc2cccc3c2O[C@@H](CN(C)S(=O)(=O)c2cn(C)cn2)[C@@H](C)CN([C@H](C)CO)C3=O)cc1	x	n	n	x	x
O=C(NC(=O)c1ccccc1O)c1ccc2c(c1)CCO2	54	n	x	n	n
O=C(C[C@H]1CC[C@H]2[C@@H](COC[C@H](O)CN2C(=O)Nc2ccc(Cl)c(Cl)c2)O1)NC1CCC1	x	n	n	n	x
COc1ccc(-c2nnn(Cc3ccccc3)n2)cc1	n	n	n	n	n
COc1ccccc1NS(=O)(=O)c1cccc(C(=O)OCc2nc3ccccc3s2)c1	58	x	n	n	68
COc1ccc(-c2csc(N(CCCN(C)C)C(=O)c3ccccc3F)n2)cc1	n	n	n	63	n
COCCNc1nc(Oc2cncc(Cl)c2)c2sccc2n1	50.0	n	n	n	n
FC(F)(F)c1cnc(NNC(=S)Nc2ccccc2Cl)c(Cl)c1	50.8	x	n	74.4	59.4
